Measured values as given in a collection of fitness landscapes (doi:10.1016/j.celrep.2020.107928).
The full ranking holds about 81,000 sequences; the median of “one-hybrid fitness for binding parS DNA” is about -0.17, and the highest 2% start at about 0.51. Only a selection was taken, and the highest values are over-represented in it overall.

B1: Caulobacter ParB omega fusion; a variant is named by its letters at X, in order, B8GW30 (parent)
chain: MESVVVGEPGMSEGRRGLGRGLSALLGEVDAAPAQAPGEQLGGSREAPIEILQRNPDQPRRTFREEDLEDLSNSIREKGVLQPILVRPSPDTAGEYQIVAGERAWRAAQRAGLKTVPIMVRELDDLAVLEIGIIENVQRADLNVLEEALSYKVLMEKFERTQENIAQTIGKSXSHVANXMRLLXLPDEVQSYLVSGELTAXHARAIAAAADPVALAKQIIEGGLSVRETEALARKAPNLSAGKSKGGRPPRVKDTDTQALESDLSSVLGLDVSIDHRGSTGTLTITYATLEQLDDLCNRLTRGI

Variants of: B1
Test: one-hybrid fitness for binding parS DNA (scaled: cognate 1, non-cognate 0); higher = stronger binding
Settings: with parS DNA site
Method in brief: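 Selection: bacterial one-hybrid in E. coli USO, HIS3 reporter with the site 19 bp from the promoter, 48 hours at 37°C on M9-minus-histidine plus 0.1 mM IPTG and 5 mM 3-AT. Libraries were Caulobacter ParB with four randomised specificity codons, sequenced on Illumina before and after selection. Fitness is the rescaled log change in variant-to-wild-type read ratio, anchored to the cognate and non-cognate sites.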

| Variant | one-hybrid fitness for binding parS DNA |
| --- | --- |
| RSDI | ≤ 0.2 |
| RMKF | 0.439 |
| RMKC | 0.849 |
| RMKQ | ≤ 0.2 |
| RMVH | ≤ 0.2 |
| RMVP | 0.206 |
| RMVC | 0.96 |
| EAIW | ≤ 0.2 |
| RITS | 0.992 |
| RKTD | ≤ 0.2 |
| RSTH | 0.234 |
| RSTS | 0.986 |
| RKTS | 0.815 |
| RTTH | 0.232 |
| RTTP | ≤ 0.2 |
| RTTS | 0.943 |
| RITN | 0.409 |
| RKTH | ≤ 0.2 |
| RITH | 0.214 |
| RSTD | ≤ 0.2 |
| IIGK | ≤ 0.2 |
| ENYG | ≤ 0.2 |
| PEAY | ≤ 0.2 |
| HKGC | ≤ 0.2 |
| KDVC | ≤ 0.2 |

| Variant | one-hybrid fitness for binding parS DNA |
| --- | --- |
| LAWM | ≤ 0.2 |
| IPRY | ≤ 0.2 |
| RPTS | ≤ 0.2 |
| RLTS | 0.984 |
| RCTS | 0.984 |
| RHTS | 0.893 |
| RCTN | 0.475 |
| RFTS | 1.01 |
| RLTP | ≤ 0.2 |
| RHTP | ≤ 0.2 |
| RHTN | 0.384 |
| RLTH | 0.232 |
| RFTH | ≤ 0.2 |
| RFTP | ≤ 0.2 |
| CLVL | ≤ 0.2 |
| FTSY | ≤ 0.2 |
| KNRS | ≤ 0.2 |
| LLFA | ≤ 0.2 |
| AVGG | ≤ 0.2 |
| AARP | ≤ 0.2 |
| SKSL | ≤ 0.2 |
| VMLN | ≤ 0.2 |
| SWPW | ≤ 0.2 |
| AGLI | ≤ 0.2 |
| MFAT | ≤ 0.2 |

| Variant | one-hybrid fitness for binding parS DNA |
| --- | --- |
| RATS | 1 |
| RMTN | 0.45 |
| RATH | 0.255 |
| RATD | ≤ 0.2 |
| RMTS | 0.975 |
| RMTD | 0.207 |
| RFKT | 0.902 |
| NFKT | ≤ 0.2 |
| RFVP | ≤ 0.2 |
| RFVQ | ≤ 0.2 |
| RFKP | ≤ 0.2 |
| RFVT | 0.614 |
| GMAG | ≤ 0.2 |
| DNQC | ≤ 0.2 |
| KSSE | ≤ 0.2 |
| PNYS | ≤ 0.2 |
| RTFN | 0.436 |
| RTAF | 0.256 |
| RTAC | 0.98 |
| RTFC | 0.986 |
| RTAN | 0.429 |
| RTFD | ≤ 0.2 |
| ITKL | ≤ 0.2 |
| KWHC | ≤ 0.2 |
| QGYA | ≤ 0.2 |

| Variant | one-hybrid fitness for binding parS DNA |
| --- | --- |
| RIMM | 0.377 |
| RIMR | ≤ 0.2 |
| RKMM | 0.283 |
| DFMG | ≤ 0.2 |
| RKMG | 0.951 |
| NFMG | ≤ 0.2 |
| RHMK | ≤ 0.2 |
| RFMG | 0.864 |
| RKMQ | ≤ 0.2 |
| RIMG | 0.996 |
| RHMY | 0.383 |
| RHMG | 0.932 |
| AATS | ≤ 0.2 |
| LNQW | ≤ 0.2 |
| ILSS | ≤ 0.2 |
| QYSS | ≤ 0.2 |
| QVQQ | ≤ 0.2 |
| YRRM | ≤ 0.2 |
| RAMG | 0.995 |
| RAMY | 0.435 |
| RRMR | ≤ 0.2 |
| RCMG | 1.03 |
| RPMG | ≤ 0.2 |
| RRMG | 0.806 |
| RSMG | 0.962 |

| Variant | one-hybrid fitness for binding parS DNA |
| --- | --- |
| REMG | ≤ 0.2 |
| RRMM | ≤ 0.2 |
| RDMG | ≤ 0.2 |
| RAMK | ≤ 0.2 |
| RSMR | ≤ 0.2 |
| LNGD | ≤ 0.2 |
| WSGR | ≤ 0.2 |
| IRPG | ≤ 0.2 |
| LHHS | ≤ 0.2 |
| PPPY | ≤ 0.2 |
| RLMR | ≤ 0.2 |
| RMMH | ≤ 0.2 |
| RMMG | 0.985 |
| RTMR | ≤ 0.2 |
| RMMQ | 0.215 |
| RTMK | ≤ 0.2 |
| RLMY | 0.49 |
| RTMG | 1 |
| RLMG | 1.02 |
| MPYE | ≤ 0.2 |
| MAAF | ≤ 0.2 |
| SSTQ | ≤ 0.2 |
| DFFS | ≤ 0.2 |
| VTNA | ≤ 0.2 |
| QCWG | ≤ 0.2 |

| Variant | one-hybrid fitness for binding parS DNA |
| --- | --- |
| SHRE | ≤ 0.2 |
| RRHI | ≤ 0.2 |
| TAII | ≤ 0.2 |
| LRVW | ≤ 0.2 |
| AKPV | ≤ 0.2 |
| QKYL | ≤ 0.2 |
| RMIH | 0.223 |
| RMIP | ≤ 0.2 |
| RMPG | 0.775 |
| RMPY | 0.322 |
| RMPL | ≤ 0.2 |
| RMIG | 0.947 |
| VWYT | ≤ 0.2 |
| HCQT | ≤ 0.2 |
| TAHC | ≤ 0.2 |
| RTKH | 0.439 |
| RTVP | ≤ 0.2 |
| RTVS | 1 |
| RTKS | 0.815 |
| RTVN | 0.387 |
| RTKD | ≤ 0.2 |
| PTHK | ≤ 0.2 |
| YTPL | ≤ 0.2 |
| RQHH | 0.292 |
| RQHD | ≤ 0.2 |

| Variant | one-hybrid fitness for binding parS DNA |
| --- | --- |
| RQDY | 0.421 |
| RQHT | 0.892 |
| RQRK | ≤ 0.2 |
| RQST | 0.916 |
| RQRT | 0.849 |
| RQRM | 0.349 |
| RQDM | 0.324 |
| RQSM | 0.319 |
| RQSR | ≤ 0.2 |
| RQDT | 0.768 |
| VPNM | ≤ 0.2 |
| PYKG | ≤ 0.2 |
| NCIC | ≤ 0.2 |
| LPKF | ≤ 0.2 |
| GQSM | ≤ 0.2 |
| WYTC | ≤ 0.2 |
| RQYM | 0.318 |
| RQGD | ≤ 0.2 |
| RQQF | 0.28 |
| RQGT | 0.847 |
| RQNQ | ≤ 0.2 |
| RQNE | ≤ 0.2 |
| RQGH | 0.249 |
| RQQR | ≤ 0.2 |
| RQQT | 0.895 |

| Variant | one-hybrid fitness for binding parS DNA |
| --- | --- |
| RQNT | 0.889 |
| RQYT | 0.847 |
| RQYK | ≤ 0.2 |
| NLLR | ≤ 0.2 |
| RPHV | ≤ 0.2 |
| WPRR | ≤ 0.2 |
| VTAC | ≤ 0.2 |
| DHDY | ≤ 0.2 |
| MGLM | ≤ 0.2 |
| DCQR | ≤ 0.2 |
| HLAT | ≤ 0.2 |
| RQWF | ≤ 0.2 |
| RQLT | 0.86 |
| RQCD | ≤ 0.2 |
| RQCT | 0.846 |
| RQWT | 0.702 |
| RQCP | ≤ 0.2 |
| RQLR | ≤ 0.2 |
| RQLM | 0.301 |
| RQWR | ≤ 0.2 |
| FMNC | ≤ 0.2 |
| QHYS | ≤ 0.2 |
| AARS | ≤ 0.2 |
| AYIV | ≤ 0.2 |
| GHTQ | ≤ 0.2 |

| Variant | one-hybrid fitness for binding parS DNA |
| --- | --- |
| WFQV | ≤ 0.2 |
| RSAG | 0.992 |
| RPAG | ≤ 0.2 |
| RDAG | ≤ 0.2 |
| RCAG | 1.02 |
| RSAF | 0.266 |
| REAG | ≤ 0.2 |
| RPEM | ≤ 0.2 |
| VMQS | ≤ 0.2 |
| RGMY | ≤ 0.2 |
| RGMG | 0.604 |
| RGMD | ≤ 0.2 |
| RGMN | ≤ 0.2 |
| RGMS | 0.672 |
| RGMQ | ≤ 0.2 |
| RGMC | 0.543 |
| RGMP | ≤ 0.2 |
| RGMM | ≤ 0.2 |
| PVHI | ≤ 0.2 |
| HKLN | ≤ 0.2 |
| WWDG | ≤ 0.2 |
| RNHR | ≤ 0.2 |
| DEPC | ≤ 0.2 |
| RVNQ | ≤ 0.2 |
| RVSR | ≤ 0.2 |

| Variant | one-hybrid fitness for binding parS DNA |
| --- | --- |
| RVNG | 0.992 |
| RVDK | ≤ 0.2 |
| RVSM | 0.347 |
| RVWH | ≤ 0.2 |
| RVNM | 0.324 |
| RVWP | ≤ 0.2 |
| RVWG | 0.982 |
| RVDG | 0.874 |
| RVSG | 0.999 |
| RVDQ | ≤ 0.2 |
| AQKQ | ≤ 0.2 |
| HTYC | ≤ 0.2 |
| VSWE | ≤ 0.2 |
| SPNG | ≤ 0.2 |
| LCPA | ≤ 0.2 |
| LGTD | ≤ 0.2 |
| MNAP | ≤ 0.2 |
| PHSE | ≤ 0.2 |
| DQES | ≤ 0.2 |
| NCWT | ≤ 0.2 |
| RCSE | ≤ 0.2 |
| MTTC | ≤ 0.2 |
| RVHG | 1.03 |
| RVRG | 0.955 |
| RVCR | ≤ 0.2 |

| Variant | one-hybrid fitness for binding parS DNA |
| --- | --- |
| RVHK | ≤ 0.2 |
| RVRM | 0.392 |
| RVYG | 1.02 |
| RVCG | 0.972 |
| RVHQ | ≤ 0.2 |
| RVRF | 0.266 |
| RVYP | 0.213 |
| RVCF | 0.249 |
| RVYN | 0.46 |
| MWSG | ≤ 0.2 |
| WLTK | ≤ 0.2 |
| SYTT | ≤ 0.2 |
| YPIF | ≤ 0.2 |
| ESYW | ≤ 0.2 |
| ARYC | ≤ 0.2 |
| RVGR | ≤ 0.2 |
| RVGK | ≤ 0.2 |
| RVLG | 0.992 |
| RVQF | 0.234 |
| RVGG | 1.01 |
| RVLD | 0.245 |
| RVQG | 0.999 |
| RVQR | ≤ 0.2 |
| RVLN | 0.423 |
| EAAT | ≤ 0.2 |

| Variant | one-hybrid fitness for binding parS DNA |
| --- | --- |
| GLPN | ≤ 0.2 |
| PHRK | ≤ 0.2 |
| FRSF | ≤ 0.2 |
| RHWD | ≤ 0.2 |
| RKWC | 0.887 |
| RHWC | 0.759 |
| RRWN | 0.323 |
| RRWC | 0.739 |
| RIWC | 0.936 |
| RIWQ | ≤ 0.2 |
| RKWM | 0.254 |
| RIWR | ≤ 0.2 |
| RRWH | ≤ 0.2 |
| RKWR | ≤ 0.2 |
| RHWH | ≤ 0.2 |
| SIKI | ≤ 0.2 |
| YAQR | ≤ 0.2 |
| PSHG | ≤ 0.2 |
| PMWK | ≤ 0.2 |
| IENR | ≤ 0.2 |
| ANYG | ≤ 0.2 |
| HGQS | ≤ 0.2 |
| KWCC | ≤ 0.2 |
| NAYS | ≤ 0.2 |
| ENRN | ≤ 0.2 |

| Variant | one-hybrid fitness for binding parS DNA |
| --- | --- |
| TWCR | ≤ 0.2 |
| THVD | ≤ 0.2 |
| RLWF | 0.255 |
| RMWM | 0.344 |
| RSWC | 0.847 |
| RLWM | 0.342 |
| RMWL | ≤ 0.2 |
| RSWH | ≤ 0.2 |
| RMWC | 0.984 |
| REWC | ≤ 0.2 |
| RPWC | ≤ 0.2 |
| RCWC | 0.959 |
| RSWN | 0.412 |
| RLWC | 0.952 |
